Test results taken from PubChem BioAssay (Tox21).
A number with no mark means an inactive call. Calls of active or inactive are those of the source. Calls follow the shape of the dose curve; as a rule, active = well fitted curve in the direction sought with a large enough effect in the repeat runs; inconclusive = weak or mixed curves; inactive = flat fitted curve, though single readings scatter.

Assay: qHTS assay to test for compound auto fluorescence at 590 nm (red) in HEK293 cell free culture (AID 720683)
Conditions: cell-free medium autofluorescence, Ex540/Em590 red; series mostly up to 91.3 µM; fluorescence, % of fluorescent control: at the top concentration
Description: U.S. Tox21 Program National Center for Advancing Translational Sciences [NCATS] NIH Chemical Genomics Center [NCGC] U.S. Environmental Protection Agency [EPA] National Institutes of Environmental Health Sciences [NIEHS] National Toxicology Program [NTP] U.S. Food and Drug Administration [FDA] Tox21 Assay Overview: Compound auto fluorescence often interferes with screening of the compound library against various biological targets and signaling pathways. Some of these compounds may have fluorophoric properties. Such properties may interfere with the assay outputs resulting in false positives and/or negatives. To decrease such complications and ensure the compound activities are relevant in terms of biological response, the Tox21 10K compound library was screened for auto fluorescence. From the fluorophores used as reporter signals in our screening assays, the auto fluorescence equivalencies of compounds against three fluorophores have been evaluated: Triamterene, Fluorescein and Rose Bengal sodium for blue, green and red fluorescence, respectively. The fluorescence intensities were measured using Excitation/Emission wavelengths at 405/460nm, 485/535nm and 540/590nm for blue, green and red labels, respectively. This assay includes the red fluorescence data.
Tox21 Assay Protocol Summary: 5 uL of culture medium (DMEM containing 10% FBS) per well was dispensed into black wall/clear bottom 1536-well plates using a Multidrop Combi Dispenser (ThermoFisher Scientific, Waltham, MA). After 23 nL compound or DMSO vehicle was transferred into assay plate by a pintool work station (Kalypsys, San Diego, CA), fluorescence intensities in the assay plates were measured by an Envision (PerkinElmer, Shelton, CT) plate reader using three labels for measuring blue, green and red fluorescence at […] 460, 535 and 590nm respectively.
% is scaled to controls: 0 for no effect and ±100 for the full control effect.

Structure (SMILES)	fluorescence, % of fluorescent control	outcome
CC(C)Cc1ccc(CC(=O)O)cc1	0.108% [at 46 µM]	
Cc1ccc2nc(N)[nH]c(=O)c2c1Sc1ccncc1	-0.0267% [at 46 µM]	
O=C(O)CCC(=O)c1ccc(-c2ccccc2)cc1	0.387% [at 18.6 µM]	
c1ccc2sc(SSc3nc4ccccc4s3)nc2c1	0.0075% [at 46 µM]	
CC(CCc1ccc(O)cc1)NCCc1ccc(O)c(O)c1 (stereo not given)	0.181% [at 46 µM]	
CC(=O)N[C@@H](Cc1ccc(O)cc1)C(=O)O	0.341% [at 46 µM]	
CCCCCCCCCCCSCC(=O)O	-0.0714%	
C1=CCC2CC=CC2C1 (stereo not given)	0.116%	
CC(=O)OC(C)C[N+](C)(C)C (stereo not given)	0.423% [at 18.6 µM]	
O=C(Nc1ccc(C(=O)O)c(O)c1)c1ccccc1	0.124% [at 46 µM]	
NC(=O)c1ccccc1[N+](=O)[O-]	-0.0031% [at 95.7 µM]	
COc1ccc(C(=O)NCc2ccc(OCCN(C)C)cc2)cc1OC	-0.206% [at 46 µM]	
CC(C)C(O)C(C)(C)CO (stereo not given)	-0.261% [at 95.7 µM]	
O=[N+]([O-])c1ccc2ncccc2c1	0.0822%	
O=C1CC[C@@H](C(=O)O)N1	-0.0618% [at 46 µM]	
CC/C=C\C/C=C\C/C=C\CCCCCCCC(=O)OCC	0.0286% [at 95.7 µM]	
CCN(CC)C(=O)/C(C#N)=C/c1cc(O)c(O)c([N+](=O)[O-])c1	0.0531% [at 46 µM]	
CNCc1ccc(NC(=O)c2c[nH]c3c2C(=O)CCC3)cc1	0.174%	
c1ccc(CNc2ncnc3c2ncn3C2CCCCO2)cc1 (stereo not given)	0.176%	
CC(C)COC(=O)c1ccc(O)cc1	-0.0866%	

Structure (SMILES)	fluorescence, % of fluorescent control	outcome
Cc1ccc(Cl)cc1N	-0.459% [at 95.7 µM]	
O=NN(CCCl)C(=O)NCCCl	-0.0361% [at 46 µM]	
Cc1cc([N+](=O)[O-])ccc1N	-0.336%	
CCSC(=O)N(CC)CC	0.105%	
Nc1nc2ccc(OC(F)(F)F)cc2s1	-0.0809% [at 46 µM]	
CC(=O)C(C)=O	0.332%	
OCC(CO)n1cnc(-c2ccc(F)cc2)c1-c1ccnc(Oc2ccccc2)n1	-0.514%	
COC(CC(C)CCCC(C)(C)O)OC (stereo not given)	0.167%	
COC(=O)CC(C(C)=O)C(=O)OC (stereo not given)	-0.161%	
COc1ccc2nc(S(=O)Cc3ncc(C)c(OC)c3C)[nH]c2c1 (stereo not given)		inactive
C=Cc1ccc(OC(C)=O)cc1	-0.413%	
O=C(c1ccccc1)c1ccc(O)cc1	0.0508% [at 95.7 µM]	
C=C(C)C(=O)OCCC(F)(F)C(F)(F)C(F)(F)C(F)(F)C(F)(F)C(F)(F)F	-0.0477%	
Nc1ccn([C@H]2CS[C@@H](CO)O2)c(=O)n1		inactive
Cc1c[nH]c2ccccc12	0.229% [at 46 µM]	
CC(C)(C(=O)c1cccnc1)c1cccnc1	0.0451% [at 18.6 µM]	
O=C1c2ccccc2C(=O)c2c(O)ccc(O)c21	-0.0213%	
CC[C@H]1OC(=O)[C@H](C)[C@@H](O[C@H]2C[C@@](C)(OC)[C@@H](O)[C@H](C)O2)[C@H](C)[C@@H](O[C@@H]2O[C@H](C)C[C@H](N(C)C)[C@H]2O)[C@](C)(O)C[C@@H](C)C(=O)[C@H](C)[C@@H](O)[C@]1(C)O		inactive
COC(OC)OC	-0.256%	
CC1CCCO1 (stereo not given)	-0.213%	
